Sampled rows, rich in hits. Any-hit rate of the full collection: about 21%.
Pf growth 48h – inhibits P. falciparum growth in the first generation, 48 h; actives 5.9% (n = 310,000); Potency, µM (series often up to 28.7 µM), without a hit: top-dose activity change, negative = inhibition, hits mostly inhibitors; P. falciparum luciferase growth in erythrocytes, 48 h; also: potency is read from the fitted curve at half-maximal effect; % is scaled to controls: 0 for no effect and ±100 for the full control effect
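Read-out is firefly luciferase luminescence from an integrated reporter in P. falciparum, so falling signal marks reduced parasite growth. Infected erythrocytes were at 2% hematocrit and 0.1% parasitemia (final) in Albumax-supplemented RPMI 1640.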
Shiga inhibitor – inhibitors of Shiga toxin in Vero cells; Vero cells, Shiga toxin protein synthesis inhibition reporter; inhibition, % at 38.7 µM; actives 9.2% (n = 290,000); AID 2315; in the data active = inhibition mostly above about 28%, no sharp cut-off; inactive = mostly below about 43%; also: 0% is about no effect
Cycloheximide cs – counter-screen hit for Shiga toxin inhibitors, cycloheximide; cell reporter, cycloheximide protein synthesis inhibition counterscreen; max response, %; actives 12% (n = 300,000); AID 2314; in the data active = max response mostly above about 13%, no sharp cut-off; inactive = mostly below about 14%; also: read at 38.3 µM for the half of the compounds with a filed dose; 0% is about no effect
NS1 inh – blocks influenza NS1 protein function | Potency, µM (series often up to 46.1 µM), for the others: at the highest dose activity, positive = more growth | actives 0.4% (n = 270,000) | AID 2326; calls by dose curve; also: potency is read from the fitted curve at half-maximal effect; actives are rising curves; nearly all actives have a fitted effect of over 50% in size
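Growth recovery, yeast-based: influenza A NS1 expressed in S. cerevisiae causes slow growth, and suppressors are detected by OD600. The parent strain without NS1 is used as positive control.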
Pf growth 96h – P. falciparum growth inhibition at 96 hours. P. falciparum luciferase reporter growth, 96 h. actives 6.9% (n = 320,000). Potency, µM (highest dose often 28.7 µM), inactives show at the top dose activity change, negative = inhibition, usual class: inhibitors; also: potency is read from the fitted curve at half-maximal effect; % is scaled to controls: 0 for no effect and ±100 for the full control effect
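Delayed-death screen, second-generation endpoint: infected erythrocytes, 2% hematocrit, 0.05% parasitemia final; 96 hours at 37 C, 5% CO2; luciferase detection reagent; luminescence decrease equals reduced growth.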
An asterisk follows results filed as active. Unless noted, calls follow the shape of the dose curve; as a rule, active = well fitted inhibition curve with a large enough effect; inconclusive = small, poorly fitted or top-dose-only effect, or another doubt; inactive = no such curve, though single readings can be large or run the other way.

How did Cc1ccc(NC(=O)c2nnn(-c3cc(C)cc(C)c3)c2N)cc1 do in these assays?
Pf growth 48h: 33%; Shiga inhibitor: 130*; Cycloheximide cs: 38*; NS1 inh: -57%; Pf growth 96h: 35%

Results for C=CCN(CC=C)CCOc1cccc(Oc2ccccc2)c1 ?
Pf growth 48h: inconclusive; Shiga inhibitor: 31; Cycloheximide cs: -3; NS1 inh: 3%; Pf growth 96h: -7%

How did Cc1ccsc1CN1CCN(c2ccccn2)CC1 do in these assays?
Pf growth 48h: -7%; Shiga inhibitor: -1; Cycloheximide cs: 4; NS1 inh: 2%; Pf growth 96h: inconclusive

What do the screens show for `COc1ccccc1OCCNC(=O)c1ccco1`?
Pf growth 48h: 36%; Shiga inhibitor: 22; Cycloheximide cs: 9; NS1 inh: 1%; Pf growth 96h: 68%

How did C[C@H](NC(=O)c1nc[nH]c1C(=O)N[C@@H](C)C(=O)OC(C)(C)C)C(=O)OCc1ccccc1 do in these assays?
Pf growth 48h: -2%; Shiga inhibitor: -2; Cycloheximide cs: -2; NS1 inh: 14%; Pf growth 96h: 1%

How did Cc1cc(OCc2cc(C(=O)N(C)CCOc3ccccc3)no2)cc(C)c1Cl do in these assays?
Pf growth 48h: 8%; Shiga inhibitor: -5; Cycloheximide cs: -2; NS1 inh: -22%; Pf growth 96h: -15%

What do the screens show for `CCOC(=O)C1(Cc2ccc(OC)cc2)CCN(C(=O)c2cncs2)CC1`?
Pf growth 48h: -7%; Shiga inhibitor: 31; Cycloheximide cs: 16*; NS1 inh: -5%; Pf growth 96h: inconclusive

How did Cc1cc(C)n(CCc2nc3c4ccccc4n(CC(=O)Nc4ccc(Cl)cc4F)c(=O)n3n2)n1 do in these assays?
NS1 inh: 29%

Results for CCOc1ccccc1NC(=O)CN(c1ccc(OC)cc1)S(=O)(=O)c1c(C)noc1C ?
Pf growth 48h: 9.3µM*; Shiga inhibitor: -12; Cycloheximide cs: -5; NS1 inh: 6%; Pf growth 96h: inconclusive

Results for COC(=O)c1cn(C)c2ccc(S(=O)(=O)N3CCCC3)cc2c1=O ?
Pf growth 48h: 2%; Shiga inhibitor: 24; Cycloheximide cs: 11; NS1 inh: -106%; Pf growth 96h: 3.7µM*

How did COc1ccc(C(C(=O)NCc2ccccc2)N(Cc2ccc3c(c2)OCO3)C(=O)c2cnccn2)cc1 (stereo not given) do in these assays?
Pf growth 48h: -18%; Shiga inhibitor: -10; Cycloheximide cs: -2; NS1 inh: -1%

Results for CCOC(=O)c1cccc(NC(=O)CSc2nnc(-c3ccoc3C)n2CCOC)c1 ?
Pf growth 48h: 0%; Shiga inhibitor: 9; Cycloheximide cs: 9.2*; NS1 inh: -5%; Pf growth 96h: 1.2µM*

Results for CCN(CC)c1ccc(/C=C/C(=O)C2C(=O)C=C(C)OC2=O)cc1 (stereo not given) ?
Pf growth 48h: 222%; Shiga inhibitor: 100*; Cycloheximide cs: 26*; Pf growth 96h: 2%

How did COc1ccc(-c2cc(C(=O)Nc3c(Cl)cc(Cl)cc3Cl)c3ccccc3n2)cc1OC do in these assays?
Pf growth 48h: 13µM*; Shiga inhibitor: -10; Cycloheximide cs: -2; NS1 inh: 16%; Pf growth 96h: inconclusive

Results for Cc1c(NC(=O)c2cccs2)cccc1C(=O)O ?
Pf growth 48h: 100%; Shiga inhibitor: 47; Cycloheximide cs: 10; NS1 inh: 7%; Pf growth 96h: -7%

Results for COc1ccc2oc(=O)c(C(=O)NCCc3ccc(OC)c(OC)c3)cc2c1 ?
Pf growth 48h: inconclusive; Shiga inhibitor: -6; Cycloheximide cs: 0; NS1 inh: inconclusive; Pf growth 96h: -12%

How did COc1ccc(CC(=O)Nc2c3c(nn2-c2cccc(C)c2C)CS(=O)C3)cc1 (stereo not given) do in these assays?
Pf growth 48h: 8%; Shiga inhibitor: 11; Cycloheximide cs: -2; NS1 inh: -5%; Pf growth 96h: inconclusive

Screening data as filed in PubChem.
